Assay results as given in the supplement of paper PMC8387472.
Where a name gives a salt, the structure may show the parent alone. ± gives the standard deviation of the averaged measurements.

Test system: mESC LDLR-Dup GFP reporter (SpCas9 MH-deletion repair)
Experiment: fraction of GFP+ cells relative to DMSO control (fold change); higher = more MH-deletion repair to in-frame LDLR (or more editing)
Conditions: 2 µM; 7 days post-transfection

`NC(=O)c1cc(N2CC2)c([N+](=O)[O-])cc1[N+](=O)[O-]` and `CN1CCN(c2ccc([N+](=O)[O-])c3no[n+]([O-])c23)CC1` are within error of each other in “fraction of GFP+ cells” value: 1.43 ± 0.66 for the first, 1.37 ± 0.088 for the second.

`C[C@H]1CCC/C=C/[C@@H]2C[C@H](O)C[C@H]2[C@H](O)/C=C/C(=O)O1` [Brefeldin A] and `COC[C@H]1OC(=O)c2coc3c2[C@@]1(C)C1=C(C3=O)[C@@H]2CCC(=O)[C@@]2(C)C[C@H]1OC(C)=O` [Wortmannin] are within error of each other in “fraction of GFP+ cells” value: 0.627 ± 0.22 for the first, 0.685 ± 0.098 for the second.

`C/C(O)=C(\C#N)C(=O)Nc1cc(Br)ccc1Br` and `Cn1c(CCCC(=O)O)nc2cc(N(CCCl)CCCl)ccc21` [Bendamustine HCl] are within error of each other in “fraction of GFP+ cells” value: 1.04 ± 0.32 for the first, 1.26 ± 0.33 for the second.

First: O=C(O)CCCc1ccc(N(CCCl)CCCl)cc1 [Chloroambucil]
Second: O=P1(N(CCCl)CCCl)NCCCO1 (stereo not given) [Cyclophosphamide Monohydrate]
The “fraction of GFP+ cells” value of the first is higher: 2.44 ± 0.046 for the first, 1.78 ± 0.27 for the second.

First: COc1ccc2c(c1)/C(=C/c1cnc[nH]1)C(=O)N2
Second: COc1ccc2c(c1)[nH]c1c(C)nccc12 [harmine hydrochloride]
The “fraction of GFP+ cells” value of the first is higher: 1.29 ± 0.051 for the first, 1.1 ± 0.11 for the second.

Compared with `Cc1cc(SCc2sc(-c3ccc(C(F)(F)F)c(F)c3)nc2C)ccc1OCC(=O)O`, `CCN1CCN(C(=O)Cc2ccc(Nc3ncc(F)c(Nc4ccc(C(=O)Nc5ccccc5Cl)cc4)n3)cc2)CC1` [Aurora A Inhibitor I] is lower in “fraction of GFP+ cells” value: 1.72 ± 0.64 for the first, 0.548 ± 0.13 for the second.

`C/C=C(\C)C(=O)N[C@@H](c1ccccc1)[C@@H](O)C(=O)O[C@H]1C[C@@]2(O)[C@@H](OC(=O)c3ccccc3)[C@@H]3[C@]4(OC(C)=O)CO[C@@H]4C[C@H](O)[C@@]3(C)C(=O)[C@H](OC(C)=O)C(=C1C)C2(C)C` [Cephalomannine] and `CCn1cc(C(=O)O)c(=O)c2cc3c(cc21)OCO3` [Oxolinic acid] are within error of each other in “fraction of GFP+ cells” value: 1.54 ± 0.41 for the first, 0.941 ± 0.23 for the second.

`O=P1(NCCCl)OCCCN1CCCl` (stereo not given) [Ifosfamide] was tested, and the “fraction of GFP+ cells” value was 1.11 ± 0.34.
